Assay results from PubChem BioAssay AID624330 (Southern Research Specialized Biocontainment Screening …, 2012).
Out of some 340,000 compounds screened, about 2,100 (0.62%) were called active.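 Rule for the calls: active = first-screen hits whose inhibition reached a set limit at any dose in the follow-up dose series; inconclusive = inhibition above the set first-screen limit but never retested; inactive = the rest.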 Not all results are given here. Results with a measured potency or affinity are listed apart.

What follows are compounds tested against Rac GTPase-activating protein 1 (Homo sapiens) (UniProt Q9H0H5) (assay: blockers of MgcRacGAP-driven Rac1 GTP hydrolysis – biochemical, ADP Hunter fluorescence, primary and confirmatory, confirmation (AID 624330;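 note: fluorescence reports GDP produced by GAP-driven GTP hydrolysis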)). Conditions: MgcRacGAP-stimulated Rac1 GTP hydrolysis, at 30 µM, hits give high values, GST-tagged Rac1 F28L mutant substrate.
Sequence of Rac GTPase-activating protein 1 (Homo sapiens) (Q9H0H5 whole entry, looked up): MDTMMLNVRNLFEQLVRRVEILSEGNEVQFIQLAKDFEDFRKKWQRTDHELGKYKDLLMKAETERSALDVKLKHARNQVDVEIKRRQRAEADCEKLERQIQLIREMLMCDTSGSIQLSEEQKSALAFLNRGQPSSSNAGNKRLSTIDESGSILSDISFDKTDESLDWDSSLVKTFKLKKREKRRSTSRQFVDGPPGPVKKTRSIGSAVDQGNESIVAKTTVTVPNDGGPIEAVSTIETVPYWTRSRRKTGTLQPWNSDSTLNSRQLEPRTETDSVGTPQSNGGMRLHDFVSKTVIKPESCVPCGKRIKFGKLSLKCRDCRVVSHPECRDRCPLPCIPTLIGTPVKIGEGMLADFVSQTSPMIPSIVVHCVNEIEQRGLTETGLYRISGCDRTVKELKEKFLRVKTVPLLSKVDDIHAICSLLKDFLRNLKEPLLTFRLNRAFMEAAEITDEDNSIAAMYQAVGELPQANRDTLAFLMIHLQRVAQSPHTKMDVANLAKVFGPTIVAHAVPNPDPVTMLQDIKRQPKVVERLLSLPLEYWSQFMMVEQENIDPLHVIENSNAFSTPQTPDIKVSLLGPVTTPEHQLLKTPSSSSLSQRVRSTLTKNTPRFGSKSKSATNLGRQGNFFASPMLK

inhibition, inactive:
Cc1ccc(/C=C/C(=O)OCC(=O)NCCN2C(=O)CSC2=O)o1 5.03%
Cc1nc(CNC(=O)C2CCC(=O)N(CCc3ccc(Cl)cc3)C2)sc1C (configuration not stated) 10.8%
COc1cc(/C=N/Nc2nc(Nc3ccccc3)nc(N3CCOCC3)n2)ccc1OC(=O)c1ccco1 8.66%
CN(C)c1ccc(-c2n(C)c3ccccc3[n+]2C)cc1 3.74%
CN(c1ccc(Cl)cc1)c1cc(=O)n(C)c2ccccc12 -1.02%
O=C(Nc1ccc([N+](=O)[O-])cc1)c1cccc([N+](=O)[O-])c1 16.6%
Cc1ccc(NC(=O)c2cccc(Oc3ccc([N+](=O)[O-])cc3)c2)c(C(=O)O)c1 7.38%
Cc1cc(NC(=O)CN2C(=O)NC(C)(CC(C)C)C2=O)no1 (configuration not stated) 3.59%
COc1ccc(C(=O)O)cc1NC(=S)NC(=O)/C=C/c1ccc(C(C)C)cc1 14.7%
COC(=O)c1cc(=O)n(Cc2cccs2)c(=NCc2cccs2)s1 3.47%
CCOC(CN=c1nc(N(C)C)ss1)OCC 30.1%
Cc1cc(C2(O)C(=O)Nc3ccccc32)ccc1F (configuration not stated) -6.52%
COc1cccc(-c2cc(C(F)(F)F)n3nc(C(=O)Nc4c(C)n(C)n(-c5ccccc5)c4=O)cc3n2)c1 7.24%
O=C(Nc1ccccc1Cl)c1ccc(C(=O)Nc2ccccc2Cl)cc1 3.72%
O=C(Nc1ccccc1Cl)Nc1ccccc1Cl 10.3%
Cc1n[nH]c(C)c1N1C(=O)c2cccc3cc(Br)cc(c23)C1=O 15.9%
O=C(N/N=C/c1ccccc1)c1ccc(-c2ccccc2)cc1 5.75%
O=C(N/N=C/c1ccc(F)cc1)c1ccccc1 5.65%
O=C(NCc1ccccc1)C1Cc2ccccc2CN1C(=O)c1ccco1 (configuration not stated) 6.98%
COc1cc(/C=N/O)cc(Br)c1OCc1ccc(Cl)cc1 0.88%
CCCCN(C(=O)Cn1nnc2ccccc21)C(C(=O)NCCOC)c1cccs1 (configuration not stated) 9.34%
O=C(O)c1ccccc1Nc1ccc([N+](=O)[O-])c2nonc12 5.2%
O=[N+]([O-])c1ccc(O)c2cccnc12 5.34%
CS(=O)(=O)c1ccc(C(=O)Nc2ccc(S(=O)(=O)N3CCCCC3)cc2)cc1 3.97%
O=c1[nH]c2cc([N+](=O)[O-])ccc2c2ccccc12 2.35%
Nc1nc2ccc([N+](=O)[O-])cc2[nH]1 0.04%
O=C1N(C2CCCC2)C[C@@H]2C[C@@H](c3cn[nH]c3-c3ccc(Cl)cc3)N3CCC[C@@]123 7.84%
COc1ccc(CN2C3CCC2CC(NC(=O)c2cc(OC)c(OC)c(OC)c2)C3)cc1 (configuration not stated) 9.16%
Cc1ccc(S(=O)(=O)N(C)CC(=O)Nc2ncccc2C)cc1 -0.45%
CCCNC(=S)N1CC2(C)CN(C(=O)C(=O)OC)CC(C)(C1)C2=O 2.02%
CC(=O)N(c1ccccc1)c1nnc(-c2cnc(C)cn2)s1 -6.48%
Cc1c(O)ccc2c3c(c(=O)oc12)CCC(C)C3 (configuration not stated) 29.3%
CC(=O)Oc1ccc2c3c(c(=O)oc2c1C)CCCC3 4.5%
CCOC(=O)CSc1nc2c(sc(=S)n2-c2ccccc2OC)c(=O)n1-c1ccccc1OC 3.56%
COc1ccc(CCN(C)CC(O)COc2ccc(C(C)=O)cc2OC)cc1OC (configuration not stated) 16.6%
COc1cc(C(C)=O)ccc1OCC(O)CNCC(O)c1ccccc1 (configuration not stated) 20.6%
CC(=O)Nc1ccc(CN2CCCC(CCC(=O)NCc3ccccc3F)C2)cc1 (configuration not stated) 3.48%
CCN1CCN(CCNC(=O)C2CCCN(Cc3nc(-c4cccc(Cl)c4)oc3C)C2)CC1 (configuration not stated) 5.46%
O=C(c1cccc(Cl)c1)N1CCN(Cc2ccc3c(c2)OCO3)CC1 7.04%
O=C(c1cccs1)N1CCN(Cc2cccnc2)CC1 30.4%
O=C(c1cccc(C(=O)N2CCN(Cc3ccccc3)CC2)c1)N1CCN(Cc2ccccc2)CC1 9.35%
O=C(c1cccs1)N1CCN(Cc2ccccc2)CC1 7.61%
CCSc1nnc(-c2cccc(S(=O)(=O)N(C)C)c2)n1-c1cc(OC)ccc1OC 1.21%
Cc1ccc(OCCCC(=O)N(C)CC(=O)Nc2ccccc2Cl)cc1 2.87%
CC(C)[C@H](NC(=O)c1ccco1)C(=O)Nc1ccc(N2CCCCCC2)cc1 9.75%
O=C(c1ccccc1)c1c[nH]c(C(=O)NCc2cccnc2)c1 -1.95%
COc1ccc2c(c1)CCc1c(C(=O)N(C)c3ccccc3)noc1-2 7.96%
Cc1sccc1/C=N/NC(=O)c1ccco1 3.82%
Cc1ccsc1/C=C(\C#N)C(=O)NCc1ccco1 2.06%
CC(=O)Oc1ccc(C(=O)Cc2ccc3ccccc3n2)c(O)c1C -0.13%
Cc1c(O)ccc(/C(Cc2ccc3ccccc3n2)=N\N)c1O 14.8%
O=C(NCC1CCCO1)c1cnn2c(C(F)F)cc(C3CC3)nc12 (configuration not stated) -0.05%
CCC(CO)Oc1cc(NCc2cccc(F)c2)c2ncn(C(C)C)c2c1 (configuration not stated) 6.74%
COc1cc(/C=C/C(=O)OCC(=O)N2CCCCCC2)ccc1OCC#N 3.21%
Nc1ccccc1N1CCN(C(=O)c2ccccc2)CC1 12.8%
COc1ccc(OCc2cc(C(=O)NC(C)c3nc(C)cs3)no2)c(Cl)c1 (configuration not stated) 7.35%
Oc1c(Br)cc(C2N=C(c3ccccc3)NO2)cc1Br (configuration not stated) -1.87%
Brc1ccc(-c2ccccc2)cc1 1.25%
C/C(=N\NC(=O)CNC(=O)c1ccccc1F)c1ccco1 2.16%
CCOc1ccc(NC(=O)COC(=O)Cc2ccsc2)cc1 2.81%
CC(=O)c1ccc(NC(=O)COC(=O)Cc2ccsc2)cc1 8.16%
Cc1ccc(NC(=O)COC(=O)CCC(=O)c2cccs2)cc1 6.66%
O=C(COC(=O)CNC(=O)c1cccs1)Nc1ccccc1C(F)(F)F 8.33%
CN(CC(=O)Nc1cc(Cl)cc(Cl)c1)Cc1cccs1 3.5%
CCN(CC)c1ccc(NC(=O)COC(=O)c2cccs2)cc1 21.8%
CCCOC(=O)c1ccc(NC(=O)CN(C)Cc2cccs2)cc1 10.3%
COc1ccc(NC(=O)COC(=O)CNC(=O)c2cccs2)cc1Cl 2.23%
CCCCC[C@H]1CN(Cc2ccccc2)C(=O)[C@@H]1CC(=O)NCc1ccccc1 8.29%
Cc1cccc(OCC(=O)Nc2nnc(S(=O)(=O)N3CCCCCC3)s2)c1 9.88%
Cc1[nH]c(C)c(S(=O)(=O)NCc2ccco2)c1C(=O)N1CCCCC1 16.2%
COc1ccccc1NC(=O)c1ccc[n+]([O-])c1 4.42%
Cc1cc(F)ccc1S(=O)(=O)Nc1ncnc2sccc12 -6.18%
COc1ccc(CNC(=O)O[C@@H]2C[C@H]3C(=O)N(c4ccccc4)C(=O)[C@H]3[C@@]3(CN(S(=O)(=O)c4ccc(C)cc4)C[C@H]3C)[C@@H]2O)cc1OC 13.3%
Cc1cn([C@@H](CCCCNC(=O)OC(C)(C)C)C(=O)NCCCCCCCCCCC(=O)N2CCN(C(=O)OC(C)(C)C)CC2)nn1 3.56%
Cc1ccccc1SCC(=O)OCC(=O)NCCNC(=O)COC(=O)CSc1ccccc1C 2.21%
CCN(CC)c1ccc(NC(=O)COC(=O)CSc2ccc(Br)cc2C)cc1 7.43%
O=C(Cn1ccc(C(F)(F)F)n1)N=Nc1c(O)[nH]c2ccccc12 4.76%
CCc1ccc(S(=O)(=O)NCCc2cn3cccc(C)c3n2)s1 4.85%
O=[N+]([O-])c1ccc(O)c(N=Cc2sc3ccccc3c2O)c1 27.9%
Cc1ccc(O)c(N=Cc2ccc(C)s2)c1 -11.5%
Oc1c(C=Nc2ccc(Cl)cn2)sc2ccccc12 8.33%
COc1ccc(N=Cc2sc3ccccc3c2Cl)cc1 11%
CN(C)C(=O)CSc1nc(-c2ccccc2)c(-c2ccccc2)o1 2.82%
COc1ccc(C(=O)Oc2ccc3c(c2)OCO3)cc1OC 7.69%
O=C(Oc1ccc(OC(=O)c2ccncc2)cc1)c1ccncc1 5.17%
COc1ccc(OC(=O)c2ccc(OC)c(S(=O)(=O)N3CCOCC3)c2)cc1 22.8%
O=C(Nc1ccc2c(c1)OCCO2)c1ccc(Br)c(S(=O)(=O)N2CCOCC2)c1 -4.87%
COc1ccc(CCN2C(=O)c3ccccc3NC2c2cc(Cl)c(O)c(OC)c2)cc1 (configuration not stated) 7.25%
COC(=O)c1c(NC(=O)CC2SC(N)=NC2=O)sc(C)c1C (configuration not stated) -4.36%
Nc1cc2c(cc1Cl)N(Cc1ccccc1)C(=O)CO2 4.01%
Cc1cc2c(NCC(C)O)ncnc2s1 (configuration not stated) 8.37%
CSCC(=O)N1CCCC(N2CCN(c3ccc(F)cc3)CC2)C1 (configuration not stated) 15.7%
Cc1ccccc1OCC(=O)Nc1ccc(N2CCN(C(=O)c3ccco3)CC2)cc1 10.3%
COc1ccc(CCNC(=O)COC(=O)c2cc(OC)c(OC)cc2OC)cc1OC 7.3%
C=CCc1cc(C)ccc1OCCn1ccnc1 17.7%
C=CCc1cc(Cl)ccc1OCCNCCOC 10.8%
C=CCc1cc(Cl)ccc1OCCCn1ccnc1 19.6%
C=CCc1cc(Cl)ccc1OCCCNC(C)C 23.5%
C=CCc1cc(Cl)ccc1OCCOCCN(C)C 22%
C=CCc1cc(C)ccc1OCCOCCn1ccnc1 15.9%
C=CCOc1ccc(Cl)cc1CNCCCN1CCOCC1 1.5%
C=CCc1ccccc1OCCn1ccnc1 9.27%
